# Assay results taken from the supplement of paper PMC8728848.
# This is one part of a sample in which the strongest signals are shown more often than they occur.
# B1: CD34 (Homo sapiens), P28906 (protein)
# chain: MGSSHHHHHHSSGLVPRGSHMSTSLATSPTKPYTSSSPILSDIKAEIKCSGIREVKLTQGICLEQNKTSSCAEFKKDRGEGLARVLCGEEQADADAGAQVCSLLLAQSEVRPQCLLLVLANRTEISSKLQLMKKHQSDLKKLGILDFTEQDVASHQSYSQKT
# What was measured:
# Test in all cases: glycan array binding signal (z-score within array); higher = stronger binding
# Conditions in all cases: glycan notation: IUPAC condensed, linker removed
# [1] = target: Fuc(a1-2)Gal(b1-4)Fuc(a1-3)]GlcNAc(b1-2)Man(a1-3)[Fuc(a1-2)Gal(b1-4)[Fuc(a1-3)]GlcNAc(b1-2)Man(a1-6)]Man(b1-4)GlcNAc(b1-4)GlcNAc
# How it was run: (§1)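 Glycan array binding is given as a within-array Z-score, which can be read as non-binding when negative. The arrays, 3228 of them, came from the Consortium for Functional Glycomics database and were retained only where the protein sequence was available. Z-scores were averaged across arrays of the same protein sequence at different concentrations or buffers and across linkers.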
# Fuc(a1-2)Gal(b1-4)GlcNAc = target: Fuc(a1-2)Gal(b1-4)GlcNAc
# How it was run: as §1
# [2] = target: Fuc(a1-2)Gal(b1-4)[Fuc(a1-3)]GlcNAc(b1-2)[Fuc(a1-2)Gal(b1-4)[Fuc(a1-3)]GlcNAc(b1-4)]Man(a1-3)[Fuc(a1-2)Gal(b1-4)[Fuc(a1-3)]GlcNAc(b1-2)Man(a1-6)]Man(b1-4)GlcNAc(b1-4)GlcNAc
# How it was run: as §1
# Fuc(a1-2)Gal6S(b1-4)Glc = target: Fuc(a1-2)Gal6S(b1-4)Glc
# How it was run: as §1
# [3] = target: Fuc(a1-2)[GalNAc(a1-3)]Gal(b1-3)GlcNAc(b1-3)GalNAc
# How it was run: as §1
# [4] = target: Fuc(a1-2)[GalNAc(b1-3)]Gal
# How it was run: as §1
# [5] = target: Fuc(a1-3)[Gal(b1-4)]GlcNAc(b1-6)GalNAc
# How it was run: as §1
# Fuc(a1-4)GlcNAc = target: Fuc(a1-4)GlcNAc
# How it was run: as §1
# Gal(a1-2)Gal = target: Gal(a1-2)Gal
# How it was run: as §1
# Gal(a1-3)Gal = target: Gal(a1-3)Gal
# How it was run: as §1
# Gal(a1-3)Gal(b1-3)GlcNAc = target: Gal(a1-3)Gal(b1-3)GlcNAc
# How it was run: as §1
# [6] = target: Gal(a1-3)Gal(b1-3)GlcNAc(b1-2)Man
# How it was run: as §1
# [7] = target: Gal(a1-3)Gal(b1-4)GlcNAc(b1-2)Man
# How it was run: as §1
# [8] = target: Gal(a1-4)Gal(b1-4)GlcNAc(b1-3)Gal(b1-4)Glc
# How it was run: as §1
# Gal(b1-3)GalNAc(b1-3)Gal = target: Gal(b1-3)GalNAc(b1-3)Gal
# How it was run: as §1
# [9] = target: Gal(b1-3)GalNAc(b1-4)Gal(b1-4)Glc
# How it was run: as §1
# [10] = target: Gal(b1-3)GlcNAc(b1-3)Gal(b1-4)GlcNAc
# How it was run: as §1
# [11] = target: Gal(b1-4)GlcNAc(b1-2)Man(a1-3)[Gal(b1-4)GlcNAc(b1-2)Man(a1-6)][GlcNAc(b1-4)]Man(b1-4)GlcNAc(b1-4)[Fuc(a1-6)]GlcNAc
# How it was run: as §1
# [12] = target: Gal(b1-4)GlcNAc(b1-2)Man(a1-3)[Man(a1-6)]Man(b1-4)GlcNAc(b1-4)GlcNAc
# How it was run: as §1
# [13] = target: Gal(b1-4)GlcNAc(b1-3)Gal(b1-4)GlcNAc(b1-2)[Gal(b1-4)GlcNAc(b1-3)Gal(b1-4)GlcNAc(b1-6)]Man(a1-6)[Gal(b1-4)GlcNAc(b1-3)Gal(b1-4)GlcNAc(b1-2)Man(a1-3)]Man(b1-4)GlcNAc(b1-4)GlcNAc
# How it was run: as §1
# [14] = target: Gal(b1-4)GlcNAc(b1-3)Gal(b1-4)GlcNAc(b1-3)GalNAc
# How it was run: as §1
# Gal3S(b1-4)Glc = target: Gal3S(b1-4)Glc
# How it was run: as §1
# Gal6S(b1-4)Glc = target: Gal6S(b1-4)Glc
# How it was run: as §1
# GalNAc(b1-3)Gal = target: GalNAc(b1-3)Gal
# How it was run: as §1
# [15] = target: GalNAc(b1-3)Gal(a1-6)Gal(b1-4)Glc
# How it was run: as §1
# [16] = target: GalNAc3S(b1-4)[Fuc(a1-3)]GlcNAc
# How it was run: as §1
# Glc(b1-6)Glc = target: Glc(b1-6)Glc
# How it was run: as §1
# [17] = target: GlcA3S(b1-3)Gal(b1-4)GlcNAc(b1-3)Gal(b1-4)Glc
# How it was run: as §1
# [18] = target: GlcNAc(b1-2)[GlcNAc(b1-4)]Man(a1-3)[GlcNAc(b1-4)][GlcNAc(b1-2)Man(a1-6)]Man(b1-4)GlcNAc(b1-4)GlcNAc
# How it was run: as §1
# [19] = target: GlcNAc(b1-2)[GlcNAc(b1-6)]Man(a1-6)[GlcNAc(b1-4)][GlcNAc(b1-2)Man(a1-3)]Man(b1-4)GlcNAc(b1-4)GlcNAc
# How it was run: as §1
# [20] = target: GlcNAc(b1-3)Gal(b1-4)GlcNAc(b1-2)[GlcNAc(b1-3)Gal(b1-4)GlcNAc(b1-6)]Man(a1-6)[GlcNAc(b1-3)Gal(b1-4)GlcNAc(b1-2)Man(a1-3)]Man(b1-4)GlcNAc(b1-4)GlcNAc
# How it was run: as §1
# [21] = target: GlcNAc(b1-3)Gal(b1-4)GlcNAc(b1-3)Gal(b1-4)GlcNAc
# How it was run: as §1
# [22] = target: GlcNAc(b1-4)GlcNAc(b1-4)GlcNAc(b1-4)GlcNAc(b1-4)GlcNAc
# How it was run: as §1
# Kdn(a2-6)Gal(b1-4)GlcNAc = target: Kdn(a2-6)Gal(b1-4)GlcNAc
# How it was run: as §1
# [23] = target: Man(a1-2)Man(a1-3)[Man(a1-6)]Man(a1-6)[Man(a1-2)Man(a1-3)]Man(b1-4)GlcNAc(b1-4)GlcNAc
# How it was run: as §1
# MurNAc(b1-4)GlcNAc = target: MurNAc(b1-4)GlcNAc
# How it was run: as §1
# [24] = target: Neu5Ac(a2-3)Gal(b1-3)GalNAc(b1-4)[Neu5Ac(a2-3)]Gal(b1-4)Glc
# How it was run: as §1
# [25] = target: Neu5Ac(a2-3)Gal(b1-3)GlcNAc(b1-2)Man(a1-3)[Neu5Ac(a2-3)Gal(b1-3)GlcNAc(b1-2)Man(a1-6)]Man(b1-4)GlcNAc(b1-4)GlcNAc
# How it was run: as §1
# [26] = target: Neu5Ac(a2-3)Gal(b1-3)GlcNAc6S
# How it was run: as §1
# [27] = target: Neu5Ac(a2-3)Gal(b1-3)[Fuc(a1-4)]GlcNAc(b1-3)Gal(b1-3)[Fuc(a1-4)]GlcNAc
# How it was run: as §1
# [28] = target: Neu5Ac(a2-3)Gal(b1-3)[Fuc(a1-4)]GlcNAc(b1-3)Gal(b1-4)[Fuc(a1-3)]GlcNAc
# How it was run: as §1
# [29] = target: Neu5Ac(a2-3)Gal(b1-4)GlcNAc(b1-2)Man
# How it was run: as §1
# [30] = target: Neu5Ac(a2-3)Gal(b1-4)GlcNAc(b1-3)Gal(b1-3)GlcNAc
# How it was run: as §1
# [31] = target: Neu5Ac(a2-3)Gal(b1-4)GlcNAc6S
# How it was run: as §1
# [32] = target: Neu5Ac(a2-3)Gal(b1-4)[Fuc(a1-3)]GlcNAc
# How it was run: as §1
# [33] = target: Neu5Ac(a2-3)[Neu5Ac(a2-6)]GalNAc
# How it was run: as §1
# [34] = target: Neu5Ac(a2-6)Gal(b1-4)GlcNAc(b1-2)Man(a1-6)[Gal(b1-4)GlcNAc(b1-2)Man(a1-3)]Man(b1-4)GlcNAc(b1-4)GlcNAc
# How it was run: as §1
# [35] = target: Neu5Ac(a2-6)Gal(b1-4)GlcNAc(b1-3)Gal(b1-4)GlcNAc(b1-2)Man(a1-3)[Neu5Ac(a2-6)Gal(b1-4)GlcNAc(b1-3)Gal(b1-4)GlcNAc(b1-2)Man(a1-6)]GalNAc
# How it was run: as §1
# [36] = target: Neu5Ac(a2-6)Gal(b1-4)GlcNAc(b1-3)Gal(b1-4)GlcNAc(b1-3)GalNAc
# How it was run: as §1
# [37] = target: Neu5Ac(a2-6)GalNAc(b1-4)GlcNAc6S
# How it was run: as §1
# [38] = target: Neu5Ac(a2-8)Neu5Ac(a2-3)[Gal(b1-3)GalNAc(b1-4)]Gal(b1-4)Glc
# How it was run: as §1
# [39] = target: Neu5Gc(a2-3)Gal(b1-3)[Fuc(a1-4)]GlcNAc
# How it was run: as §1
# [40] = target: Neu5Gc(a2-3)Gal(b1-4)[Fuc(a1-3)]GlcNAc
# How it was run: as §1
# [41] = target: Neu5Gc(b2-6)Gal(b1-4)GlcNAc
# How it was run: as §1
binder,measurement,setting,value
B1,glycan array binding signal (z-score),[1],1.89
same,glycan array binding signal (z-score),Fuc(a1-2)Gal(b1-4)GlcNAc,0.713
same,glycan array binding signal (z-score),[2],1.72
same,glycan array binding signal (z-score),Fuc(a1-2)Gal6S(b1-4)Glc,0.088
same,glycan array binding signal (z-score),[3],1.77
same,glycan array binding signal (z-score),[4],-0.335
same,glycan array binding signal (z-score),[5],-0.245
same,glycan array binding signal (z-score),Fuc(a1-4)GlcNAc,0.624
same,glycan array binding signal (z-score),Gal(a1-2)Gal,-0.315
same,glycan array binding signal (z-score),Gal(a1-3)Gal,0.754
same,glycan array binding signal (z-score),Gal(a1-3)Gal(b1-3)GlcNAc,0.398
same,glycan array binding signal (z-score),[6],0.084
same,glycan array binding signal (z-score),[7],-1.01
same,glycan array binding signal (z-score),[8],-0.647
same,glycan array binding signal (z-score),Gal(b1-3)GalNAc(b1-3)Gal,-0.13
same,glycan array binding signal (z-score),[9],0.08
same,glycan array binding signal (z-score),[10],-0.549
same,glycan array binding signal (z-score),[11],-0.754
same,glycan array binding signal (z-score),[12],-0.73
same,glycan array binding signal (z-score),[13],2.58
same,glycan array binding signal (z-score),[14],1.97
same,glycan array binding signal (z-score),Gal3S(b1-4)Glc,1.83
same,glycan array binding signal (z-score),Gal6S(b1-4)Glc,-0.308
same,glycan array binding signal (z-score),GalNAc(b1-3)Gal,1.82
same,glycan array binding signal (z-score),[15],-1.07
same,glycan array binding signal (z-score),[16],0.211
same,glycan array binding signal (z-score),Glc(b1-6)Glc,-1.19
same,glycan array binding signal (z-score),[17],-0.551
same,glycan array binding signal (z-score),[18],-0.524
same,glycan array binding signal (z-score),[19],-0.731
same,glycan array binding signal (z-score),[20],-0.175
same,glycan array binding signal (z-score),[21],-0.666
same,glycan array binding signal (z-score),[22],0.087
same,glycan array binding signal (z-score),Kdn(a2-6)Gal(b1-4)GlcNAc,-0.352
same,glycan array binding signal (z-score),[23],-0.726
same,glycan array binding signal (z-score),MurNAc(b1-4)GlcNAc,1.79
same,glycan array binding signal (z-score),[24],2.63
same,glycan array binding signal (z-score),[25],2.09
same,glycan array binding signal (z-score),[26],0.142
same,glycan array binding signal (z-score),[27],1.31
same,glycan array binding signal (z-score),[28],-0.478
same,glycan array binding signal (z-score),[29],1.1
same,glycan array binding signal (z-score),[30],-0.171
same,glycan array binding signal (z-score),[31],-0.319
same,glycan array binding signal (z-score),[32],-0.826
same,glycan array binding signal (z-score),[33],-0.204
same,glycan array binding signal (z-score),[34],-0.644
same,glycan array binding signal (z-score),[35],0.167
same,glycan array binding signal (z-score),[36],0.803
same,glycan array binding signal (z-score),[37],0.66
same,glycan array binding signal (z-score),[38],-0.858
same,glycan array binding signal (z-score),[39],0.294
same,glycan array binding signal (z-score),[40],1.71
same,glycan array binding signal (z-score),[41],-0.479
